Laboratory results from the supplement of paper PMC5373622, “Screening for AMPA receptor auxiliary subunit specific modulators” (PLoS ONE, 2017).

What follows are compounds tested on GRIA2 (assay: glutamate-evoked VSD slope (GluSlope), % of maximal glutamate response; higher = potentiation (PAM), active = hit call of the paper). Details: 10 µM; glutamate: EC50 (3-4 uM); clone: A2R-stg (HEK293 GluA2flip(R) + stargazin).
Description: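 lower means inhibition (NAM); Primary voltage-sensitive dye (FLIPR Blue) screen on TetON HEK293 cells expressing GluA2flip(R) with stargazin (A2R-stg). Compound at 10 uM was preincubated for 290 s, then about EC50 glutamate (3-4 uM) was added; fluorescence was read on an FDSS at 1 Hz. GluSlope is expressed as % of the mean maximal-glutamate (1 mM) slope after vehicle subtraction. Hits deviated more than 3 SD from the plate EC50-glutamate wells. One well per compound.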

| SMILES | glutamate-evoked VSD slope |
| --- | --- |
| Cc1ccc(-n2nc3c(c2-n2cccc2)CN(C(=O)c2cnccn2)C3)cc1C | 61.4% (inactive) |
| Cc1ccccc1OCC(=O)Nc1cc(C(=O)N2CCCC2)cn(C)c1=O | 58.2% (inactive) |
